Results filed as inconclusive are left out. A number with no mark means an inactive call. Calls follow the shape of the full dose curve.
% is scaled to controls: 0 for no effect and ±100 for the full control effect.

The target of this assay is 5-hydroxytryptamine receptor 2A (Homo sapiens) (UniProt P28223). The experiment in a line: 5-hydroxytryptamine receptor 2A (HTR2A) small molecule agonists, cell-based qHTS assay (AID 1963587). Also: nearly all actives have a fitted effect of over 30% in size. Particulars: HTR2A-CHO cells, calcium flux fluorescence, agonist mode; series mostly up to 76.8 µM; activation: at the top concentration. The method in brief: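 Kinetic calcium-flux fluorescence (2 min, 1 sec intervals) after compound addition in agonist mode. HTR2A-CHO cells were cultured 18 h, then dye-loaded 1 h at 37 C.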
5-hydroxytryptamine receptor 2A (Homo sapiens), sequence (P28223 whole entry, looked up): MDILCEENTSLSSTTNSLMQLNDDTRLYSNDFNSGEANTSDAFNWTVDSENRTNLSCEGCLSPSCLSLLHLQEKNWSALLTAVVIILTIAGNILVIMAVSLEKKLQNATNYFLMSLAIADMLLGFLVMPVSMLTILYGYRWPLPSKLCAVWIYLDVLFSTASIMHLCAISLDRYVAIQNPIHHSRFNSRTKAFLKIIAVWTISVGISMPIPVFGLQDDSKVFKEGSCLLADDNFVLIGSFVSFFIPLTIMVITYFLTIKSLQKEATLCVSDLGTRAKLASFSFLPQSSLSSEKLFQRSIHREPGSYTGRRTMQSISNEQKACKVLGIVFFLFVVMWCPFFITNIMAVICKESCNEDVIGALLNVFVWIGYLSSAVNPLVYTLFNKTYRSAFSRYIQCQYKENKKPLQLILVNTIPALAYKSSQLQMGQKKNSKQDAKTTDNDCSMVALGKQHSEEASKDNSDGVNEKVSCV
For `O=C=NCC1CCCC(CN=C=O)C1` (stereo unspecified), the “activation” value is 5.71%. The result for `CCOc1ccc(NS(=O)(=O)c2ccc(N)cc2)nn1` reads 1.99% [at 35.6 µM]; that for `Oc1cc2ccccc2c2ccccc12`, 2.79%.

`Cc1[nH]c(C)c(Cl)c(=O)c1Cl`: the activation is -10% [at 15.9 µM]. As for `CCCNCCC`, the figure is -2.82%. The result for `Cc1ccc2c(c1)CCCN2` reads -9.18%.

For `NCCCCCCNCCCCCCN`, the “activation” value was 13.6%.

As to `CC(C)(C)C1CCCCC1=O` (stereo unspecified), the “activation” value is 3.84%. The result for `CCN1C=CN(C)C1C` (stereo unspecified) reads 0.636%; that for `CC[N+](C)(CC)CCOC(=O)C1c2ccccc2Oc2ccccc21`, 1.03% [at 35.6 µM]; that for `NCCCN(CCO)CCO`, -2.14%.

Regarding `O=CN(CCO)CCO`, the “activation” value was 1.68%. The result for `CCN(C(=O)N(CC)c1ccccc1)c1ccccc1` reads -0.0467%; that for `Cc1ccccc1N=C(N)Nc1ccccc1C`, -1.08%.

As for `C1C2OC2C2C1C1CC2C2OC12` (stereo unspecified), the “activation” value is 3.19%. The result for `CC[N+](CC)(CC)CCOC(=O)C(C1CCCC1)C1CCCC1` reads 4.07% [at 35.6 µM]. As for `c1cc[c]([Bi]([c]2ccccc2)[c]2ccccc2)cc1`, the figure is -0.824%; as for `CC(CC=O)CCCC(C)(C)O` (stereo unspecified), -2.4%. The result for `CCOC(=O)C1=NN(c2ccccc2)C(=O)C1` reads -5.62%; that for `O=C1c2cccc3c2[C@H](CCC3)CN1[C@@H]1CN2CCC1CC2`, 1.5% [at 35.6 µM]; that for `CN(C)CCOC(=O)C(c1ccccc1)C1(O)CCCC1` (stereo unspecified), -0.0703% [at 35.6 µM].

Values taken from PubChem BioAssay (Tox21).
